Reference: PubChem BioAssay (NCATS)
Results filed as inconclusive are left out. Where a call stands in place of a potency, no number is given. Unmarked numbers belong to inactive results. Activity calls are given as the source filed them. Unless noted, calls come from the whole dose curve.

Legend:
[1] = qHTS for Inhibitors of the Functional Ribonucleoprotein Complex (vRNP) of Lassa (LASV) Arenavirus: LASV Primary Screen - GLuc reporter signal (AID 1347082; calls by dose curve; tested in HEK293 reporter line; note: series mostly up to about 57 µM; nearly all actives have a fitted effect of over 60% in size)
[2] = qHTS for Inhibitors of the Functional Ribonucleoprotein Complex (vRNP) of Lassa (LASV) Arenavirus: Viability assay - alamar blue signal for LASV Primary Screen (AID 1347083; calls by dose curve; tested in HEK293 reporter line; note: series mostly up to about 57 µM; nearly all actives have a fitted effect of over 80% in size)
[3] = qHTS for Inhibitors of the Functional Ribonucleoprotein Complex (vRNP) of Lymphocytic Choriomeningitis Arenaviruses (LCMV): Viability assay - alamar blue signal for LCMV Primary Screen (AID 1347085; calls by dose curve; tested in HEK293 reporter line; note: series mostly up to about 57 µM; nearly all actives have a fitted effect of over 80% in size)
[4] = target: Nucleoprotein (Lymphocytic choriomeningitis virus (strain Armstrong)) (UniProt P09992); experiment: qHTS for Inhibitors of the Functional Ribonucleoprotein Complex (vRNP) of Lymphocytic Choriomeningitis Arenaviruses (LCMV): LCMV Primary Screen - GLuc reporter signal (AID 1347086); note: nearly all actives have a fitted effect of over 70% in size; note: potency is the fitted concentration of half-maximal effect; for activity change, negative = inhibition: series mostly up to about 57 µM
Sequence of Nucleoprotein (Lymphocytic choriomeningitis virus (strain Armstrong)) (P09992 whole entry, looked up): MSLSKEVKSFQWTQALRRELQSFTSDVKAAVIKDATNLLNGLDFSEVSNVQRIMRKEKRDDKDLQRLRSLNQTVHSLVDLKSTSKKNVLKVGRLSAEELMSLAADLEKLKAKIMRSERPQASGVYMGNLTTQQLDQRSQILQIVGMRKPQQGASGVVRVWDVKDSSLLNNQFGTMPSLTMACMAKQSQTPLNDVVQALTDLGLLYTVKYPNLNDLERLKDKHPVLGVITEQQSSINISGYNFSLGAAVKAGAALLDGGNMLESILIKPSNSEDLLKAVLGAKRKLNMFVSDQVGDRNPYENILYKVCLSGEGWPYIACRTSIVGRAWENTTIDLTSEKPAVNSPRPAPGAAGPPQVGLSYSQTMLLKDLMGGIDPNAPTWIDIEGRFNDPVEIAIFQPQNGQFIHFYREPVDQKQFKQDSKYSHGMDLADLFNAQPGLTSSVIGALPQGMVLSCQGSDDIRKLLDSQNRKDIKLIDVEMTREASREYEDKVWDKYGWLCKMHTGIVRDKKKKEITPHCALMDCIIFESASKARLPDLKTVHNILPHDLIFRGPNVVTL

Row | Structure (SMILES) | Potency [1] | Potency [2] | Potency [3] | Potency [4] | activity change, negative = inhibition [1] | activity change, negative = reduced viability [2] | activity change, negative = lower viability [3] | activity change, negative = inhibition [4]
1 | O=c1ccc2cc3ccoc3c(O)c2o1 | inactive | inactive | inactive | inactive |  |  |  | 
2 | COC(=O)CC1[C@@]2(C)C[C@]34OC5(C)OC6(C7CC(=O)OC(c8ccoc8)[C@]7(C)CCC6(O5)[C@]13C)C(OC(C)=O)[C@]4(OC(C)=O)C2OC(C)=O (stereo not given in full) | inactive | inactive | inactive | inactive |  |  |  | 
3 | N[C@H](CSSC[C@@H](N)C(=O)O)C(=O)O | inactive | inactive | inactive | inactive |  |  |  | 
4 | CC1CC[C@@]2(OC1)O[C@H]1CC3[C@@H]4C[C@@H](O)[C@@]5(O)C[C@@H](O)[C@H](O)C[C@]5(C)[C@H]4CC[C@]3(C)[C@H]1[C@@H]2C (stereo not given in full) | inactive | inactive | inactive | inactive |  |  |  | 
5 | COC(=O)Cc1ccccc1 | inactive | inactive | inactive | inactive |  |  |  | 
6 | CO[C@H]1/C=C\O[C@@]2(C)Oc3c(C)c(O)c4c(O)c(c5c(nc6cc(C)ccn65)c4c3C2=O)NC(=O)C(C)=CC=C[C@H](C)[C@H](O)[C@@H](C)[C@@H](O)[C@@H](C)[C@H](OC(C)=O)[C@H]1C | inactive | inactive | inactive | inactive |  |  |  | 
7 | CN=CNc1ccc(C)cc1C | inactive | inactive | inactive | inactive |  |  |  | 
8 | O=C1c2ccccc2-n2c1nc1ccccc1c2=O | inactive | inactive | inactive | 447 nM (active) |  |  |  | 
9 | CC1=CCC(C(C)C)=CC1 | inactive | inactive | inactive | inactive |  |  |  | 
10 | CC(=O)OC[C@@]12C(=O)[C@@H](O)[C@@H](C)[C@]3(C[C@@H](c4ccoc4)O[C@@H]3OC(C)=O)[C@H]1CCC[C@]21CO1 | inactive | inactive | inactive | inactive |  |  |  | 
11 | COc1c(O)c(O)c2oc(-c3ccccc3)cc(=O)c2c1OC | inactive | inactive | inactive | inactive |  |  |  | 
12 | CN1CCC[C@H]1CCO[C@](C)(c1ccccc1)c1ccc(Cl)cc1 | inactive | inactive | inactive | inactive |  |  |  | 
13 | O=c1ccn([C@H]2C[C@H](O)[C@@H](CO)O2)c(=O)[nH]1 | inactive | inactive | inactive | inactive |  |  |  | 
14 | COc1cc(=O)n(C)c2c(O)cccc12 | inactive | inactive | inactive | inactive |  |  |  | 
15 | CC1(C)C(N(O)C(=O)Nc2ccc(Cl)cc2)N(c2ccc(Cl)cc2)C(=O)N1CC(=O)NN=CC=Cc1ccc([N+](=O)[O-])o1 (stereo not given) | inactive | inactive | inactive | inactive |  |  |  | 
16 | C=C(C)[C@@H]1CC[C@@H](C)C[C@@H]1O | inactive | inactive | inactive | inactive |  |  |  | 
17 | CC1C(c2ccccc2)OC(=O)N1C (stereo not given) | inactive | inactive | inactive | inactive |  |  |  | 
18 | COC(=O)[C@@]1(C)CC[C@]2(C)CC[C@@]3(C)C(=CC(=O)C4[C@@]5(C)CC[C@H](O)C(C)(C)[C@@H]5CC[C@]43C)[C@H]2C1 (stereo not given in full) | inactive | inactive | inactive | inactive |  |  |  | 
19 | CC(=O)Nc1ccccc1O | inactive | inactive | inactive | inactive |  |  |  | 
20 | CCCCC(C)/C=C(C)/C=C(\C)C(=O)NC1=CC(O)(/C=C/C=C/C=C/C(=O)NC2=C(O)CCC2=O)C2OC2C1=O (stereo not given) | inactive | inactive | inactive | inactive |  |  |  | 
21 | O=c1c(O)c(-c2ccccc2O)oc2cc(O)cc(O)c12 | inactive | inactive | inactive | inactive |  |  |  | 
22 | CCCCCc1c2c(cc(O)c1C(=O)O)OC(=O)c1cc(C(=O)CCCC)c(OC)cc1O2 | inactive | inactive | inactive | inactive |  |  |  | 
23 | CCCC(=O)OCc1ccccc1 | inactive | inactive | inactive | inactive |  |  |  | 
24 | CC(C=CC(O)=C1C(=O)CNC1=O)=C[C@@H](C)C1OC2(C)OC(C(=O)C3O[C@@]32C)C1C (stereo not given in full) | inactive | inactive | inactive | inactive |  |  |  | 
25 | Nc1nc2c(ncn2[C@@H]2O[C@H](CO)[C@@H](O)[C@@H]2O)c(=O)[nH]1 | inactive | inactive | inactive | inactive |  |  |  | 
26 | C=C[C@H]1[C@H](O[C@@H]2O[C@H](CO)[C@@H](O)[C@H](O)[C@H]2O)OC=C2C(=O)OCC[C@]21O | inactive | inactive | inactive | inactive |  |  |  | 
27 | C[C@@H]1CC[C@H]2[C@H](C)[C@H]3CC[C@H]4C5[C@@H](O)CC6=CC(=O)CC[C@]6(C)[C@H]5C[C@H]4C3C(=O)N2C1 (stereo not given in full) | inactive | inactive | inactive | inactive |  |  |  | 
28 | CCCCC/C=C\C/C=C\C/C=C\CCCCCCC(=O)O[C@H](COCCCCCCCCCCCCCCCC)COP(=O)([O-])OCC[N+](C)(C)C |  |  |  |  | -13.6% [at 5.82 µM] | 4.54% [at 5.82 µM] | 13.1% [at 5.82 µM] | 9.5% [at 5.82 µM]
29 | COC1[C@@H](OC)C[C@H](C)[C@@H](OC)C2=CC(=O)C=C(NC(=O)/C(C)=C/C=C\[C@H](OC)[C@@H](OC(N)=O)/C(C)=C/[C@@H]1C)C2=O (stereo not given in full) |  |  |  |  | 1.65% [at 5.82 µM] | 7.34% [at 5.82 µM] | 15.6% [at 5.82 µM] | 12.1% [at 5.82 µM]
30 | CC1=C[C@H]2OC(=O)[C@@H](C)[C@H]2C[C@@H]2[C@H]1C[C@@H](O)[C@@]2(C)O | inactive | inactive | inactive | inactive |  |  |  | 
